From PubChem BioAssay (EPA / NIEHS)
Several values for one entry are separate records, joined by “and”; a condition that tells them apart may be missing. Identical values can stand only once. Results filed as inconclusive are left out. Some compounds were tested as several samples or in several runs, with calls that do not always agree. Activity calls are given as the source filed them. The calls were made as follows: active = hit-call score of the fitted dose curve at least 0.9, where 1 is the maximum; inconclusive = response in the unintended direction; inactive = score below 0.9.

Key:
[1] = molecular target: rat Glutamate, NMDA Agonist Site (GluNMDA), Grin1 (gene 24408) (UniProt P35439); assay: NVS_LGIC_rGluNMDA_Agonist: NovaScreen (NVS) Ligand-Gated Ion Channel Assay for rat Glutamate, NMDA Agonist Site (GluNMDA) (AID 2283327)
Method in brief: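 Radioligand displacement at the agonist site on rat forebrain membrane preparations, read by filter scintillation after 1 h. Chemicals were first run at 25 uM in duplicate; those passing threshold were titrated to a 50 uM maximum.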

[2] = molecular target: human Peripheral-type Benzodiazepine Receptor (PBR), TSPO (gene 706) (UniProt P30536); assay: NVS_MP_hPBR: NovaScreen (NVS) Membrane Protein Assay for human Peripheral-type Benzodiazepine Receptor (PBR) (AID 2283331);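 also: hits reduce radioligand binding relative to DMSO baseline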
Chain of human Peripheral-type Benzodiazepine Receptor (PBR), TSPO (gene 706) (P30536 whole entry, looked up): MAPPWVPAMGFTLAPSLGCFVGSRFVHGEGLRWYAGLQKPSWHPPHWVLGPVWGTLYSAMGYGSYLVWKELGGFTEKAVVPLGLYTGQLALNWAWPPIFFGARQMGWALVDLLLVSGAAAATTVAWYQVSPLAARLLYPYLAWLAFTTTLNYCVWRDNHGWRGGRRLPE
Method in brief: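 Cell-free radioligand displacement, human colonic membranes, 1 h exposure. Filter radiodetection read-out. Single-concentration duplicates (25 uM), then concentration-response for actives; DMSO negative control.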

[3] = molecular target: human Serotonin, 5-Hydroxytryptamine Receptor 3 (5HT3), HTR3A (gene 3359) (UniProt P46098); assay: NVS_LGIC_h5HT3: NovaScreen (NVS) Ligand-Gated Ion Channel Assay for human Serotonin, 5-Hydroxytryptamine Receptor 3 (5HT3) (AID 2283325)
Chain of human Serotonin, 5-Hydroxytryptamine Receptor 3 (5HT3), HTR3A (gene 3359) (P46098 whole entry, looked up): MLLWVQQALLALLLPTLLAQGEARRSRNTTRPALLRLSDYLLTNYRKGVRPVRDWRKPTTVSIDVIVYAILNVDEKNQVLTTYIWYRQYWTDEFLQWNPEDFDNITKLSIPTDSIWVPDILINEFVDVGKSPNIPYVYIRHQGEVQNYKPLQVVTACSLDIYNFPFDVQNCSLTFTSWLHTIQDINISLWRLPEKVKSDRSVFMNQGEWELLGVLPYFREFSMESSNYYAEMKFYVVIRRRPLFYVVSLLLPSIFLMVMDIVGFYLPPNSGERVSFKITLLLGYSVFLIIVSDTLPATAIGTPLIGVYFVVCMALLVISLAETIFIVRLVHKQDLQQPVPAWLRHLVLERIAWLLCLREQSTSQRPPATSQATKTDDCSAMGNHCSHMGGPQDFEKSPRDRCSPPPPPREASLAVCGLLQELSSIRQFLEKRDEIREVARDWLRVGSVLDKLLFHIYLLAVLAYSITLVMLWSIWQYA
Method in brief: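 Initially tested at 25 uM in duplicate, then up to 50 uM in concentration-response for actives, compounds competed with a radioligand for HEK293-derived human 5-HT3 receptor. Bound counts were measured by filtration and scintillation at 1 h; loss of signal versus DMSO.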

[4] = NVS_IC_rCaBTZCHL: NovaScreen (NVS) Ion Channel Assay for Calcium Channel, Type L, Benzothiazepine Site (CaBTZCHL) (AID 2283337)
Method in brief: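 Test chemicals were added to rat cortical membranes and incubated 1.5 h with a tritiated or iodinated radioligand for the benzothiazepine site. Bound ligand was separated by filtration and counted. Actives from the 25 uM duplicate screen were retested in concentration series.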

[5] = tested on: guinea pig Histamine Receptor (H2), gene 100729734; assay: NVS_GPCR_gH2: NovaScreen (NVS) G Protein-Coupled Receptor Assay for guinea pig Histamine Receptor (H2) (AID 2283342)
Method in brief: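 Guinea pig striatal membrane preparation with specific radioligand; bound counts measured by filtration and scintillation 1 h post-dosing, DMSO as baseline. Chemicals passing a 25 uM duplicate screen were titrated to a 50 uM maximum.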

[6] = molecular target: rat Glutamate, AMPA Site (AMPA), Gria1 (gene 50592) (UniProt P19490); assay: NVS_LGIC_rAMPA: NovaScreen (NVS) Ligand-Gated Ion Channel Assay for rat Glutamate, AMPA Site (AMPA) (AID 2283324)
Chain of rat Glutamate, AMPA Site (AMPA), Gria1 (gene 50592) (P19490 whole entry, looked up): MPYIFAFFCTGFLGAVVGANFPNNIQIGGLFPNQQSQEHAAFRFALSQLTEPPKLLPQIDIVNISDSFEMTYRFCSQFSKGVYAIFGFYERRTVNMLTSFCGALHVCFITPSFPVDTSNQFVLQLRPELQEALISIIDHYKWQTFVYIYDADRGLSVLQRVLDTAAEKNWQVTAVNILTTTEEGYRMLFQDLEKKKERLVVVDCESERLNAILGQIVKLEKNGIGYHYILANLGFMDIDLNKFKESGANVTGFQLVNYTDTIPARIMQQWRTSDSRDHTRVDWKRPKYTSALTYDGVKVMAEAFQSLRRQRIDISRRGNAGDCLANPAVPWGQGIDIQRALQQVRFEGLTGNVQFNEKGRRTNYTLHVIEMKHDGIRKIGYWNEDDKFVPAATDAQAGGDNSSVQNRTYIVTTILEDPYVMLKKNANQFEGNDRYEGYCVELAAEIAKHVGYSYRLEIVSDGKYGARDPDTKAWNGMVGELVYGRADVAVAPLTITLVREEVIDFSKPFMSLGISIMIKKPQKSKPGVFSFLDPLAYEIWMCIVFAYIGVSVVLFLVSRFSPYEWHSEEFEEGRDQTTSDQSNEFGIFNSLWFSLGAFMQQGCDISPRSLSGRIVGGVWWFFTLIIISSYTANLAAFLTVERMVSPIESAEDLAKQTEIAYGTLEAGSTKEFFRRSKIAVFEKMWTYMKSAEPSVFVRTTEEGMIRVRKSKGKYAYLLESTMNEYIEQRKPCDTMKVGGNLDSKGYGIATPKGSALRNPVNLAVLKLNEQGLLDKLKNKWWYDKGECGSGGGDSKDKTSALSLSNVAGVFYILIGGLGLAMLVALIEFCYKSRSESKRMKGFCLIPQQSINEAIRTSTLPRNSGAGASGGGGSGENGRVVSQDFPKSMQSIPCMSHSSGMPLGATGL
Method in brief: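 Screening at 25 uM in duplicate preceded concentration series reaching 50 uM for qualifying compounds. Radioligand displacement on rat forebrain membranes, 1 h, filter-based scintillation readout; reduced binding relative to DMSO.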

[7] = molecular target: rat Peripheral-type Benzodiazepine Receptor (PBR), Tspo (gene 24230) (UniProt P16257); assay: NVS_MP_rPBR: NovaScreen (NVS) Membrane Protein Assay for rat Peripheral-type Benzodiazepine Receptor (PBR) (AID 2283335)
Chain of rat Peripheral-type Benzodiazepine Receptor (PBR), Tspo (gene 24230) (P16257 whole entry, looked up): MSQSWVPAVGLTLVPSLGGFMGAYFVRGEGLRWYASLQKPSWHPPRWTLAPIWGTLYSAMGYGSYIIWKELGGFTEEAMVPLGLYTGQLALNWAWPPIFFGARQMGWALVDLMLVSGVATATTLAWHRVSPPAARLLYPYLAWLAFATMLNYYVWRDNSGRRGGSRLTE
Method in brief: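 Competitive displacement of specific radioligand from rat kidney membrane PBR, read by filtration and scintillation after 1 h. Compounds first tested at 25 uM in duplicate, then in concentration series; signal loss relative to DMSO.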

[8] = molecular target: chimpanzee Androgen Receptor (AR), AR (gene 747460) (UniProt O97775); assay: NVS_NR_cAR: NovaScreen (NVS) Nuclear Receptor Binding Assay for chimpanzee Androgen Receptor (AR) (AID 2283346);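 also: radioligand displacement from AR measured by scintillation counting in a cell-free assay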
Chain of chimpanzee Androgen Receptor (AR), AR (gene 747460) (O97775 whole entry, looked up): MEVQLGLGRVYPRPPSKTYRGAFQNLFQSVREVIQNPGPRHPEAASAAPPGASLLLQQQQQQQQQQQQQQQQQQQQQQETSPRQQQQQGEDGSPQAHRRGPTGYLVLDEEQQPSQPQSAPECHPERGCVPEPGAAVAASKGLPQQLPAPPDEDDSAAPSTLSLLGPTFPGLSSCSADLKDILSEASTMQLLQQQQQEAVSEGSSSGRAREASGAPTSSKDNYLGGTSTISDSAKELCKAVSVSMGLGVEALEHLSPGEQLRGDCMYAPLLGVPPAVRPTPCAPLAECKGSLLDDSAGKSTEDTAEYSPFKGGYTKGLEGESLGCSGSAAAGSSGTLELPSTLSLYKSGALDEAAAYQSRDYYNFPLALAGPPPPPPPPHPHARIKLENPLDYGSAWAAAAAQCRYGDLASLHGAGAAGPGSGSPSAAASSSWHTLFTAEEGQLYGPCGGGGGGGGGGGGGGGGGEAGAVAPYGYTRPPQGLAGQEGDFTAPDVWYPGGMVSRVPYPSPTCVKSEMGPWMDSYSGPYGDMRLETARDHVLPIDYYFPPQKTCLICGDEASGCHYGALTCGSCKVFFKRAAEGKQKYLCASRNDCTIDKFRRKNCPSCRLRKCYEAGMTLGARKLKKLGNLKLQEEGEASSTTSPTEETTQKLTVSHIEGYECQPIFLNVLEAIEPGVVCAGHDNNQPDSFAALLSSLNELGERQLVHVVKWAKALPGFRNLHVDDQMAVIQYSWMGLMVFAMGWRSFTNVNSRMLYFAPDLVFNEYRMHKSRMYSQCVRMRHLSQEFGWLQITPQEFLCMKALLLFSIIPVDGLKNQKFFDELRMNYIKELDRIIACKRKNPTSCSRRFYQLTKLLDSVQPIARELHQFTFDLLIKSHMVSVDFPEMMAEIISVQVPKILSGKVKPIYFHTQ
Method in brief: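 Radioligand binding to chimpanzee AR expressed in Sf9/Sf21 cells, cell-free, measured 72 h after dosing by lysate-based scintillation counting. Loss of signal vs DMSO; initial duplicate screen at 25 uM, actives retested in concentration series.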

[9] = molecular target: rat Thyrotropin Releasing Hormone Receptor (TRH), Trhr (gene 25570) (UniProt Q01717); assay: NVS_GPCR_rTRH: NovaScreen (NVS) G Protein-Coupled Receptor Assay for rat Thyrotropin Releasing Hormone Receptor (TRH) (AID 2283329);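 also: hit means lower bound tracer signal versus DMSO baseline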
Chain of rat Thyrotropin Releasing Hormone Receptor (TRH), Trhr (gene 25570) (Q01717 whole entry, looked up): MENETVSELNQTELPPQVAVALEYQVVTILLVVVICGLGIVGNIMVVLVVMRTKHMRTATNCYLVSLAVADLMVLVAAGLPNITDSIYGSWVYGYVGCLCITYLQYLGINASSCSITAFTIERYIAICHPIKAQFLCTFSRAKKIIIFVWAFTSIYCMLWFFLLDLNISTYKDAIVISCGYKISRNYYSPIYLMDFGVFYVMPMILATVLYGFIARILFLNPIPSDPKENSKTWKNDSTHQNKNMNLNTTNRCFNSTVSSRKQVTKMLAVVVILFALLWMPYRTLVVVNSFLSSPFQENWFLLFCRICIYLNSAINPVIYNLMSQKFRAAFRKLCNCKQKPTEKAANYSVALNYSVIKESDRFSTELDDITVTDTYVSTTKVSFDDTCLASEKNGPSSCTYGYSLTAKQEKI
Method in brief: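 Rat forebrain membranes; radioligand displacement at TRH receptor by filter-based scintillation counting, read 4 h after dosing. Duplicate single-point screen at 25 uM, actives rerun in concentration series; loss of signal relative to DMSO.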

[10] = molecular target: Voltage-gated inwardly rectifying potassium channel KCNH2 (Homo sapiens) (UniProt Q12809); assay: NVS_IC_hKhERGCh: NovaScreen (NVS) Ion Channel Assay for human Potassium Channel ERG (KhERGCh) (AID 2283333)
Chain of Voltage-gated inwardly rectifying potassium channel KCNH2 (Homo sapiens) (Q12809 whole entry, looked up): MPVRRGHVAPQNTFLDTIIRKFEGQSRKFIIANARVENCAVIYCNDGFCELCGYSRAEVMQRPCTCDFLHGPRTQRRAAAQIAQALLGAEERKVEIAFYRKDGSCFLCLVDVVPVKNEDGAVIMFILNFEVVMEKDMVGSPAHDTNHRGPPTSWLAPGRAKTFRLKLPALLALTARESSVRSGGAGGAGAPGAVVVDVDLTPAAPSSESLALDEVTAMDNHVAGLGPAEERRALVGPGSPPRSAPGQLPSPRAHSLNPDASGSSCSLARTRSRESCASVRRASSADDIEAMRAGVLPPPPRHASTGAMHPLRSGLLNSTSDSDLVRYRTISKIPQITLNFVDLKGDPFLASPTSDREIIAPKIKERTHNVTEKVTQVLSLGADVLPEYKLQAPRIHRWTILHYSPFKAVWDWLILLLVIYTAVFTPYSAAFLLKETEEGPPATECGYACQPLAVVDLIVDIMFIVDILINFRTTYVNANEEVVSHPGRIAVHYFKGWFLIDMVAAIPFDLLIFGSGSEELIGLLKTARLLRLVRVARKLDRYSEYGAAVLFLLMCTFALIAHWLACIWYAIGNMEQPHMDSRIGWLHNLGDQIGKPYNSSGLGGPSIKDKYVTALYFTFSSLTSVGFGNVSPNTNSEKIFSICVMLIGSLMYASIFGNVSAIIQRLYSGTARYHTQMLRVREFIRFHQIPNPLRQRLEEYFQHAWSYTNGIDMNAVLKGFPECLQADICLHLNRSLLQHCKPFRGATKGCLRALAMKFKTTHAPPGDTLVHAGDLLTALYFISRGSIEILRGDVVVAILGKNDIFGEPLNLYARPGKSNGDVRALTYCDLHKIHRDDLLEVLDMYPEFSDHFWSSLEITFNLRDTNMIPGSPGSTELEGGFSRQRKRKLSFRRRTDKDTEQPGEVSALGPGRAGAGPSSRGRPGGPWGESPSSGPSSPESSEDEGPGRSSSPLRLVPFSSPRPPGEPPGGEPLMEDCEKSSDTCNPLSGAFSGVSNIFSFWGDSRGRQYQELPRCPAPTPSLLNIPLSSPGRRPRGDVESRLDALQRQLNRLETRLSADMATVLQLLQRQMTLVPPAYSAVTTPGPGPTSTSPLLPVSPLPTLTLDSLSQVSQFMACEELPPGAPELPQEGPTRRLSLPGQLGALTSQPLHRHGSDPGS
Method in brief: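 Membranes from CHO cells expressing human ERG; displacement of radioligand measured by filtration and scintillation after 0.75 h. Single-concentration duplicate screen at 25 uM, then concentration-response for actives; DMSO baseline.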

[11] = molecular target: rat Glutamate, MK-801 Agonist Site (GluNMDA_MK801), Grin1 (gene 24408) (UniProt P35439); assay: NVS_LGIC_rGluNMDA_MK801_Agonist: NovaScreen (NVS) Ligand-Gated Ion Channel Assay for rat Glutamate, MK-801 Agonist Site (GluNMDA_MK801) (AID 2283340)
Method in brief: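 Rat forebrain membrane preparation; MK-801-site radioligand binding read by filtration and scintillation after 1.5 h. Single-point 25 uM duplicate screen, followed by singleton concentration series to 50 uM max; DMSO baseline.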

[12] = molecular target: bovine Estrogen Receptor (ER), ESR1 (gene 407238) (UniProt P49884); assay: NVS_NR_bER: NovaScreen (NVS) Nuclear Receptor Binding Assay for bovine Estrogen Receptor (ER) (AID 2283345);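 also: actives lower the bound radioligand count which means they displace the ER ligand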
Method in brief: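 Cell-free radioligand binding with bovine uterine membrane extracts, read 18 hours after dosing by scintillation counting. Loss of signal versus DMSO baseline indicates displacement. Primary screen run in duplicate at 25 uM, actives followed in concentration series.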

[13] = molecular target: human Constitutive Androstane Receptor (CAR), NR1I3 (gene 9970) (UniProt Q14994); assay: NVS_NR_hCAR_Agonist: NovaScreen (NVS) Nuclear Receptor Binding Assay for human Constitutive Androstane Receptor Agonism (CAR) (AID 2283328)
Chain of human Constitutive Androstane Receptor (CAR), NR1I3 (gene 9970) (Q14994 whole entry, looked up): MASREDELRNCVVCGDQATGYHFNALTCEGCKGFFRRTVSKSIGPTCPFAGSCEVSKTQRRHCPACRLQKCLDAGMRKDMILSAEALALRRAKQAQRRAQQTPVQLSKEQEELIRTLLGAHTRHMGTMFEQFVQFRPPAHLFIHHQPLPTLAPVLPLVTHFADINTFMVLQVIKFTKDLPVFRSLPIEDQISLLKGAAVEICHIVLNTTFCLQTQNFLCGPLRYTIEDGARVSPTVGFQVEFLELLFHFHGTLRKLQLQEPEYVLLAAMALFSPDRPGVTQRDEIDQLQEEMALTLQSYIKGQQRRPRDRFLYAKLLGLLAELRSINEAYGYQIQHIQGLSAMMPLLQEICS
Method in brief: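 Actives from a 25 uM duplicate screen were retested in singleton concentration series to 50 uM max. Biochemical TR-FRET assay on extracted CAR protein measured 1 h post-dose, with signal increase over DMSO control.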

[14] = molecular target: human Constitutive Androstane Receptor (CAR), NR1I3 (gene 9970) (UniProt Q14994); assay: NVS_NR_hCAR_Antagonist: NovaScreen (NVS) Nuclear Receptor Binding Assay for human Constitutive Androstane Receptor Antagonism (CAR) (AID 2283344)
Method in brief: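 Single 25 uM duplicate primary screen, with concentration-series follow-up on actives. Cell-free binding format run in antagonist mode, TR-FRET signal taken 1 h post-dose; activity is signal loss relative to DMSO.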

[15] = molecular target: bovine Gamma-Aminobutyric Acid Type A Receptor Agonist (GABAR Agonist), GABRA1 (gene 780973) (UniProt P08219); assay: NVS_LGIC_bGABAR_Agonist: NovaScreen (NVS) Ligand-Gated Ion Channel Assay for bovine Gamma-Aminobutyric Acid Type A Receptor Agonist (GABAR Agonist) (AID 2283338)
Chain of bovine Gamma-Aminobutyric Acid Type A Receptor Agonist (GABAR Agonist), GABRA1 (gene 780973) (P08219 whole entry, looked up): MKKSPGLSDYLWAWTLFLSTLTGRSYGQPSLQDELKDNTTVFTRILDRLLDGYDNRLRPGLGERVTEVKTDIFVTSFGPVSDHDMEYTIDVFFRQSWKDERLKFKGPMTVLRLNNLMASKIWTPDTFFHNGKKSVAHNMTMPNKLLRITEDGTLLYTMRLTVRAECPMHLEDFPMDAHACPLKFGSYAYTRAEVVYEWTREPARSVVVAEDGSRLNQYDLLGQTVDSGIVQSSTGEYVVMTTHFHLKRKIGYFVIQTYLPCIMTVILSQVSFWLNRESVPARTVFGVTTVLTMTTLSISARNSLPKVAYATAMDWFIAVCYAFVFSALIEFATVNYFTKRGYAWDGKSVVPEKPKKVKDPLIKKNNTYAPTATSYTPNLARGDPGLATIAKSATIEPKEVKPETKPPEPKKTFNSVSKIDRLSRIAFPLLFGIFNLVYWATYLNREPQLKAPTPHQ
Method in brief: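 Radioligand binding to bovine cerebellar membranes in agonist format, read by filter-based scintillation counting after 1 h. Primary screen in duplicate at 25 uM, with actives followed in concentration series. Gain of signal versus DMSO.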

O=C(O)Cn1c(=O)n(Cc2ccc(Br)cc2F)c(=O)c2ccc(Cl)cc21
outcome [1]: inactive
outcome [2]: inactive

COc1cccc([C@H](O)C2CCN(CCc3ccc(F)cc3)CC2)c1OC
outcome [3]: inactive
AC50 [4]: 1.35 µM (active)
AC50 [5]: 13.1 µM (active)

CC/C(=C(/CC)c1ccc(O)cc1)c1ccc(O)cc1
outcome [6]: inactive
AC50 [2]: 202 nM (active) and 13.5 µM (active)
outcome [2]: inactive
AC50 [7]: 20.8 µM (active) and 25 µM (active) and 1.49 µM (active)
AC50 [4]: 12.4 µM (active)
AC50 [8]: 12.6 µM (active)
outcome [8]: inactive

CCCCCCCCCC(=O)O
outcome [6]: inactive

COc1cc(C(=O)NC2CCN(C)CC2)ccc1Nc1ncc2c(n1)N(C1CCCC1)CC(F)(F)C(=O)N2C
AC50 [1]: 11.5 µM (active)
outcome [9]: inactive
outcome [2]: inactive
AC50 [10]: 5.1 µM (active)
AC50 [4]: 10.8 µM (active)
AC50 [11]: 15.9 µM (active)
AC50 [5]: 4.77 µM (active)
outcome [12]: inactive

CCCCOC(=O)c1ccc(O)cc1
outcome [6]: inactive
outcome [13]: inactive
AC50 [2]: 19.6 µM (active) and 25 µM (active)
AC50 [7]: 3 µM (active) and 25 µM (active)
outcome [8]: inactive

CN(C[C@@H](CC[N+]12CCC(C3CCCCC3)(CC1)CC2)c1ccc(Cl)c(Cl)c1)C(=O)c1cc(C(F)(F)F)cc(C(F)(F)F)c1
outcome [6]: inactive
AC50 [1]: 38.2 µM (active)
AC50 [7]: 2.4 µM (active)
AC50 [4]: 1.48 µM (active)

Clc1cc(Cl)c2c(c1)N=C1CCCCCN1C2
AC50 [3]: 12.5 µM (active)
outcome [4]: inactive
AC50 [5]: 1.85 µM (active)
outcome [14]: inactive

Cc1oc2c(NC(=O)c3c(Cl)cccc3Cl)cccc2c1C(C)(C)O
outcome [9]: inactive
AC50 [2]: 1.26 µM (active)
AC50 [7]: 2.5 µM (active)
AC50 [14]: 34.6 µM (active)
outcome [8]: inactive

CCOC(=O)O[C@H](C)OC(=O)c1ccc2c(c1)cc(C(=O)NC1CCN(C(C)C)CC1)n2Cc1cc(-c2ccc(Cl)s2)on1
outcome [3]: inactive
AC50 [10]: 0.925 µM (active)
AC50 [4]: 9.12 µM (active)
AC50 [15]: 11.8 µM (active)
AC50 [5]: 13.3 µM (active)
AC50 [8]: 17.8 µM (active)

Cc1occc1C(=O)Nc1ccc(C(=O)N2CCC(F)(F)/C(=C\C(=O)N3CCC(N4CCCCC4)CC3)c3ccccc32)cc1
outcome [9]: inactive
AC50 [4]: 5.12 µM (active)
outcome [5]: inactive

CC(C)(O)c1ccc(CNC(=O)c2cccnc2Oc2ccc3nonc3c2)cc1
outcome [3]: inactive
AC50 [2]: 2.34 µM (active)
AC50 [7]: 7.64 µM (active)
